Measured values: the supplement of paper PMC6555819

What was measured:
Experiment in all cases: PBM binding z-score (relative to random genomic background probes); higher = stronger binding; sequences stand for … in GC…GCGATTGACAGCGTAGAATGAAGG
[1] = system: RARb homodimer (NR concentration 270 nM)
Procedure, shortened: (§1)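 On custom Agilent 4×180K arrays, double-stranded probes with 34-nt variable regions carried direct-repeat seeds, single-nucleotide variants, half-site ablations or random human genomic background. Ligand-free nuclear receptor dimers were applied for 1 h, and binding was read with antibodies against each partner (one per run). Binding z-scores come from regression-normalized fluorescence, with the random background probes as reference.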

[2] = system: RARg:RXRa (NR concentration 270 nM, RXRa partner concentration 90 nM)
Procedure, shortened: as §1

[3] = system: RARg homodimer (NR concentration 270 nM)
Procedure, shortened: as §1

[4] = system: RXRa DBDmut IVT, anti-RXR (DBD mutation: RXRa K156A/R161A, NR concentration 90 nM)
Procedure, shortened: as §1

[5] = system: RXRa homodimer (NR concentration 180 nM)
Procedure, shortened: as §1

[6] = system: THRa:RXRa (NR concentration 90 nM, RXRa partner concentration 90 nM)
Procedure, shortened: as §1

[7] = system: THRa homodimer (NR concentration 90 nM)
Procedure, shortened: as §1

[8] = system: VDR homodimer (NR concentration 270 nM)
Procedure, shortened: as §1

Sequence | PBM binding z-score [1] | PBM binding z-score [2] | PBM binding z-score [3] | PBM binding z-score [4] | PBM binding z-score [5] | PBM binding z-score [6] | PBM binding z-score [7] | PBM binding z-score [8]
ATATGTAGGTTACATCCGGCTCATTCAGGCTATG | 0.467 | 0.906 | 1.15 | 0.846 | 0.829 | 1.09 | 0.4 | 0.27
ATTCAAAGTTCATCTAGGTAACGTAAGATATGCT | 3.89 | 5.29 | 5.82 | 4.6 | 4.46 | 3.13 | 0.475 | 4.9
CGAACTAGGTCAGAACACGACAGTGAAGGATGAT | 1.84 | 2.55 | 3.06 | 0.593 | 1.39 | 1.31 | 0.186 | -0.122
TCTAGTTGGTCTCGGAGGTCACACACGACGGGTA | 4.01 | 3.75 | 3.47 | 1.15 | 4.16 | 3.65 | 2.74 | 2.48
CCTTACGGGTCACTCCTGGTTATAGCATCGGAGT | 2.89 | 4.05 | 4 | 1.26 | 3.9 | 2.86 | -0.0278 | 1.19
TCGAGTAGGTTACCAACGGGGCATTCAGCTTTCT | 0.583 | 1.52 | 0.504 | 0.191 | 0.733 | 0.042 | -0.794 | -0.578
AGAATGAGGTTATACGTAGATCAGGAAAGAAAGT | 0.817 | 1.68 | 1.3 | 1.77 | 2.25 | 2.15 | 0.219 | 0.894
GATACAGGGTCAGCTAGAGGCCTGAGTATGGAAA | 2.73 | 4.73 | 4.64 | 1.14 | 4.29 | 2.49 | 0.0158 | 0.311
TCATATACGTAAACAGGTGAAAGTCCGTAAGTTA | 0.865 | 0.708 | 0.405 | 1.91 | 0.88 | 0.985 | 0.342 | 0.357
GGAACGAGGGCAAAGTTGACAGCATCTGTCGACG | 1.58 | 2.77 | 2.16 | 2.56 | 2.76 | 1.67 | -0.266 | 1.24
CCTACTGGCCCATTCAGAGGTCATTGATCATATG | 3.64 | 2.97 | 2.56 | 0.948 | 3.56 | 3.04 | 1.71 | 3.87
TCGATTAGGTTAGGGGCATTCAGAATGGCGTCGA | 1.25 | 0.511 | 0.723 | 1.34 | 0.857 | 1.33 | 0.776 | 1.08
CCTCGGAGGACAGAAGGACAGAGCTGTCCGCTTT | 0.278 | -0.0569 | 0.674 | -0.277 | -0.555 | 0.672 | -0.622 | -0.357
TCTGCGAGGTCAGTTGGTCAGCTAACGAGCTGCC | 3.86 | 5 | 5.42 | 2.8 | 3.76 | 3.22 | 1.39 | 2.02
TAGCCTAGGTCAATCAGGGGCCAGTATAGAAAGC | 3.1 | 5.75 | 4.13 | 0.358 | 2.51 | 3.22 | 0.496 | 0.332
GCAGACAGGAGAAACGCAGGTAACTCAGGGTGGC | -0.808 | -0.38 | -0.484 | -0.907 | -0.112 | 0.301 | -0.985 | -0.432
TCTCGGAGGACACGGAGGTCAGAGCTTTCCAGAG | 3.7 | 3.54 | 3.91 | 0.792 | 2.47 | 3.34 | 1.77 | 2
TAGCCTAGGTCATTCAGGGGCCATTATAGAAAGC | 3.54 | 6.28 | 4.48 | 2.04 | 3.12 | 3.69 | 1.13 | 1.96
TCTGGTAGATCAATAGAGGTTAAGAAAGTGCGCT | 1.43 | 0.787 | 0.391 | 0.698 | 1.48 | 2.22 | -0.138 | 0.435

Sequence | PBM binding z-score [1] | PBM binding z-score [2] | PBM binding z-score [3] | PBM binding z-score [4] | PBM binding z-score [5] | PBM binding z-score [6] | PBM binding z-score [7] | PBM binding z-score [8]
AGTCGAAGTTCATCTAGGTAACGTAAGATATGCT | 2.11 | 2.84 | 3.19 | 3.88 | 1.91 | 2.31 | -0.00664 | 3.81
CCGACTGGGGCAAGGTTACCATTACGCACAGCCA | 1.42 | 0.911 | 1.17 | -0.427 | 1.03 | 1.09 | 0.435 | 0.338
AGAATGAGGTTATTAAGACCAGGGAATTGCGGTC | 0.935 | 1.24 | 0.733 | 1.64 | 1.91 | 2.17 | 0.47 | 0.915
GGAACGAGGGCATTGGAGTTGATAGCATGGCGAT | 1.04 | 1.13 | 1.42 | 2.75 | 0.72 | 1.9 | -0.24 | 2.58
ACTCGGAGGACAAAGTTCAGAGCTACGCCAGTGA | 2.84 | 3.2 | 2.63 | 2.1 | 1.63 | 1.71 | -0.296 | 2.54
CCTAATTGGTCAAGGTCACACACGCTATAGGTAC | 4.67 | 4.73 | 4.86 | 2.36 | 4.64 | 4.34 | 4.13 | 3.38
TCTAGTTGGTCACGGAGGTCACATACGACGGGTA | 4.57 | 4.42 | 4.92 | 1.16 | 4.57 | 3.68 | 2.58 | 2.84
ACAGACAGGTGAGTGAAGGTTACTCAGCTGGACG | 0.978 | 0.724 | 0.906 | -0.643 | 0.869 | 1.68 | -0.671 | -0.214
CCAGGCAGGTGAGAAGGTAACTCAGCCTCGATTA | 0.294 | 0.181 | -0.0537 | -0.754 | 0.145 | 0.198 | -0.116 | -0.279
CCGACTGGGGCAGAAAGGTCACCATACCATCCGG | 5.15 | 5.42 | 5.69 | -0.33 | 5.7 | 3.2 | 1.38 | 1.86
ACTTACGGGTCAACGAGGTTATCGCACGCGTATA | 3.52 | 5.86 | 5.38 | 3 | 6.75 | 4.19 | 1.23 | 4.34
TTAATGAGGTTAAAGATCAGGGAACGTGGCGTCG | 0.917 | 2.56 | 1.52 | 1.68 | 4.02 | 2.89 | 0.742 | 1.14
CCTACTGGGCCATGCAGAGGTCATTGATCATATG | 3.99 | 4.29 | 2.87 | 0.291 | 3.81 | 3.05 | 1.12 | 3.36
TCTGCTAGGTCAACGATGGTCAACTAATCTGCTA | 3.58 | 4.12 | 5.25 | 1.32 | 2.75 | 3.24 | 1.05 | 0.125
ATCTCTAGGAAAGACTCAGTTCAGTGAAGAACGC | 0.415 | -0.181 | 0.129 | 0.549 | -0.107 | 0.203 | 0.155 | 1.33
AGAATGAGGTTATACGCAGATCAGGGAAGAAAGT | 0.779 | 1.67 | 0.985 | 1.47 | 2.3 | 2.22 | 0.465 | 0.945
ATCTCTAGGTAAAGATAGCTCAGTGAATGCAAAT | -0.409 | 0.141 | 0.459 | -0.409 | -0.19 | -0.00233 | -0.226 | -0.379
CGTCCAAGTTCAAAGGTCAGTGAAGAGATGACGG | 4.6 | 7.24 | 6.28 | 4.85 | 8.41 | 3.84 | 0.506 | 5.47
CCGACTGGGGCAAAGGTGACCATACTCAGTACGA | 1.44 | 1.9 | 1.13 | -0.244 | 2.04 | 0.896 | -0.0809 | -0.471

Sequence | PBM binding z-score [1] | PBM binding z-score [2] | PBM binding z-score [3] | PBM binding z-score [4] | PBM binding z-score [5] | PBM binding z-score [6] | PBM binding z-score [7] | PBM binding z-score [8]
CAAACTAGGTCAAAGGTCACAGTCGAGCCAACCA | 5.31 | 8.75 | 7.36 | 2.94 | 9.91 | 5.02 | 2.38 | 2.73
ATCGAAAGGTCGAAGGTGAGTATACCCACCCGAA | 2.51 | 4.29 | 3.81 | 0.771 | 5.16 | 2.27 | -0.0349 | 0.804
TCTCGGAGGACACGAAAGGTCAAAGCTCGACATC | 5.19 | 5.82 | 6.04 | 1.63 | 5.82 | 4.18 | 1.76 | 2.51
CCGCCTGGGGCATAAGGTTACCATAAGCCAGCCC | 1.94 | 1.82 | 1.11 | -0.905 | 1.07 | 1.99 | 1.33 | -0.126
CAAACTGGGTCACCGGAAGGTCAAAGTCCGCATG | 5.45 | 8.27 | 7.08 | 0.907 | 6.37 | 4.2 | 1.61 | 2.92
TCTAGCAGGCCAGAGGGTCAATCAAGAGGTACGG | 2.63 | 2.97 | 2.14 | -0.246 | 2.87 | 1.62 | -0.729 | 0.802
TCTAGTTGGTCAAAGGGCACACACTCGAAATGCG | 2.36 | 2.72 | 1.97 | 0.876 | 2.62 | 1.12 | -0.0377 | 0.575
GCTGCTAGGTCAACTGACGGTCAGCTAAAGCTCG | 4.31 | 6.76 | 5.94 | 1.64 | 3.33 | 3.21 | 0.993 | -0.00537
CAGCCTAGGTCAGGACCAGTATAGGAGGAACGTT | 1.97 | 2.81 | 3.89 | -0.0885 | 1.7 | 1.94 | 0.463 | -0.0387
ATCTCTAGGTAACGTTCAGTGAAAGATCGATAGA | 0.194 | 0.535 | 0.638 | 0.201 | 0.277 | 0.969 | 0.455 | -0.197
TAGCCTAGGTCATTGGGCCAGTAAAGTACGCATC | 2.78 | 3.91 | 4.25 | 1.61 | 3.1 | 2.69 | 0.775 | 1.48
ATACCAAGGTGATAGTGAGGTCGTTGATACTAAC | 1.84 | 2.12 | 0.961 | 0.897 | 1.84 | 3.3 | 2.49 | 3.15
CCTATTAGTTGACCATAATGGCAACCGAAGCTCG | 0.786 | 0.589 | 0.606 | 0.918 | 0.421 | 0.384 | 0.631 | 1.12
ATGTGTAGGTTAAGGGTCATTCAGGTTGGTTCGC | 4.06 | 4.95 | 3.99 | 2.14 | 6.33 | 3.69 | 2.32 | 5.37
CAAACTAGATCAAAGGTCAAAGTCGAGCCAACCA | 4.67 | 6.29 | 5.66 | 2.16 | 7.75 | 3.51 | 0.812 | 2.87
ACAGATAGGTGATGAAGGTAACTCAGGCTATCAT | 0.0763 | 0.532 | 0.586 | -0.397 | 0.485 | 0.83 | -0.19 | -0.247
AGTCAAAGTTCACTAGGTAACGTTAGATTCAGCT | 3.56 | 4.93 | 5.57 | 4.15 | 4 | 2.05 | 0.157 | 3.87
AATACAGGGTCAGTAGGCCAGAGTAGGTACGAAT | 3.07 | 4.31 | 4.31 | 1.86 | 3.73 | 2.38 | 0.554 | 1.72
